Measurements published in PubChem BioAssay (NCATS).
Records with an inconclusive call do not appear. Calls of active or inactive are those of the source. Calls follow the shape of the dose curve; as a rule, active = well fitted cell-killing curve with a large enough effect; inconclusive = small, poorly fitted or top-dose-only effect; inactive = flat fitted curve, though single readings scatter.

experiment: qHTS of pediatric cancer cell lines to identify multiple opportunities for drug repurposing: Primary screen for control Hh wild type fibroblast cells (AID 1347106); details: Hh wild-type fibroblast viability, CellTiter-Glo luminescence, 48 h; series mostly up to 46 µM; activity change, negative = cytotoxic: at the top concentration; also: nearly all actives have a fitted effect of over 55% in size;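 as to activity change, negative = cytotoxic: a drop in luminescence marks cytotoxicity and a rise apparent proliferation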
Description: Drug repurposing or repositioning has been offered as a strategy for drug development in oncology programs. This approach has special potential for childhood cancers and other rare or orphan diseases, where the expected return on new drug development has been a disincentive to pharmaceuticals.
In this project we exploit the poly-pharmacology of drugs to discover new indications via phenotypic screening of a panel of 19 well-characterized cell lines derived from solid tumors seen in children and adolescents. The goal is to identify approved drugs with previously unrecognized anticancer properties that has the potential to reveal new mechanisms and biological processes involved in carcinogenesis or drug resistance. We employed a titration-based paradigm (quantitative high-throughput screening or qHTS), where all compounds were tested at multiple concentrations for their effect on cell viability. Concentration-response curves (CRCs) were derived directly from the primary screen, and both potency and efficacy values were used to identify compounds with robust bioactivity profiles. We screened the NIH Chemical Genomics Center (NCGC) Pharmaceutical Collection (NPC) and Mechanism Interrogation Plate (MIPE) small molecule collections of approved and investigational compounds against these cell lines; and measured metabolically active cells after 48 hours of compound treatment as a proxy for cell viability.
Assay Submitter: Nathalia J. Martinez, National Center for Advancing Translational Sciences, National Institutes of Health, Rockville, MD, USA; email: natalia.martinez@nih.gov
[1] Shen, M et al. Quantitative high-throughput phenotypic screening of pediatric cancer cell lines identifies multiple opportunities for drug repurposing. Oncotarget 2017 Dec 19;9(4):4758-4772. PMID 29435139.
The cells were obtained from University of North Carolina (UNC), Pediatric Preclinical Testing Program (PPT), and Coriell Institute (CI).
qHTS cell viability assay:
Cells were assayed in growth media at a density of 500-1,000 cells/well. Five microliters of cells were dispensed into 1,536-well, white, solid-bottom, TC-treated plates (Greiner Bio One) using a multidrop dispenser and incubated at 37 degrees C, 5% CO2, under a humidified atmosphere for 5 hours. Twenty-three nanoliters of compounds and controls (neutral control DMSO or positive control bortezomib at final concentration of 2.3 µM) were subsequently transferred by Kalypsys pintool. For primary screens, the MIPE collection was tested at 11-point dilutions (final concentrations range from 0.78 nM to 46 µM) and the NPC collection at 8-point dilutions (final concentrations range from 0.59 nM to 46 µM). Compounds tested in follow-up screens were assayed at 11-point dilutions. Cells were incubated for 48 hours, followed by addition of 3 µL of CellTiter-Glo (Promega). After a 15 min incubation at room temperature, samples were analyzed for luminescence intensity using a ViewLux High-throughput CCD imager equipped with clear filters.
% is scaled to controls: 0 for no effect and ±100 for the full control effect; potency is read from the fitted curve at half-maximal effect.

Row | Structure (SMILES) | activity change, negative = cytotoxic | Potency
1 | Cc1cccc2c1CC[C@H](CN1CCC(c3c(Cl)cccc3Cl)CC1)C[C@@H]2O | -1.63% (inactive) | 
2 | CCOC(=O)N1c2ccc(C(F)(F)F)cc2[C@@H](N(Cc2cc(C(F)(F)F)cc(C(F)(F)F)c2)C(=O)OC)C[C@H]1CC | 13.8% (inactive) | 
3 | CN(C)CCOc1cc(-c2cn[nH]c2)ccc1NC(=O)C1COc2ccccc2O1 (stereo not given) | -10.6% (inactive) | 
4 | Cc1ccccc1-n1c(Cn2nc(-c3cccc(O)c3)c3c(N)ncnc32)nc2cccc(C)c2c1=O | 4.6% (inactive) | 
5 | CCCCC[C@H](O)C=C[C@H]1[C@H](O)CC(=O)[C@H]1CC=CCCCC(=O)O | -7.24% (inactive) | 
6 | N#Cc1c(N(CC(=O)O)CC(=O)O)sc(C(=O)O)c1CC(=O)O | 4.15% (inactive) | 
7 | CC(C)C[C@@H](N)[C@H](O)C(=O)N[C@H](C(=O)N[C@H](C(=O)N[C@@H](CC(=O)O)C(=O)O)C(C)C)C(C)C | -12.6% (inactive) | 
8 | C[C@@]1(C(=O)Nc2ccc(F)nc2)CCCN1c1nc(Nc2cc(C3CC3)[nH]n2)c2cccn2n1 |  | 20.9 µM (active)
9 | N#CC(c1ccc(Cl)cc1)c1c(Cl)cc(-n2ncc(=O)[nH]c2=O)cc1Cl (stereo not given) | 7.88% (inactive) | 
10 | CCN1C[C@H](C)n2c(c(O)c3c(=O)n(Cc4ccc(F)c(Cl)c4)nc(C(=O)NC)c32)C1=O | -3.16% (inactive) | 
11 | Cc1ccc(C(=O)N(CCCN)[C@@H](c2oc3cc(Cl)ccc3c(=O)c2Cc2ccccc2)C(C)C)cc1 | -0.8% (inactive) | 
12 | Cc1c(C(=O)Nc2ccc(N3C[C@@H](C)O[C@@H](C)C3)nc2)cccc1-c1ccc(OC(F)(F)F)cc1 | 3.61% (inactive) | 
13 | CON(C)C(=O)N1N=C(c2cc(F)ccc2F)S[C@]1(CCCN)c1ccccc1 | -4.75% (inactive) | 
14 | COC1CCC(C(=O)c2ccc3nc4c(cc3c2)CCCO4)CC1 (stereo not given) | 0.912% (inactive) | 
15 | CCCC1OC2C[C@@H]3[C@H]4CCC5=CC(=O)C=C[C@]5(C)[C@H]4C(O)C[C@]3(C)[C@]2(C(=O)CO)O1 (stereo not given in full) | -3.8% (inactive) | 
16 | N[C@@H](CC(=O)N1CCn2c(nnc2C(F)(F)F)C1)Cc1cc(F)c(F)cc1F | -1.99% (inactive) | 
17 | CC(C)C[C@H](NC(=O)c1cc2ccccc2s1)C(=O)N1CCN(C(=O)[C@H](CO)NS(=O)(=O)c2ccc(Cl)cc2Cl)CC1 | 1.15% (inactive) | 
18 | CN[C@@H]1[C@@H](O)[C@@H](O[C@@H]2[C@@H](O)[C@H](O[C@H]3O[C@H](CN)[C@@H](O)[C@H](O)[C@@H]3O)[C@@H](N)C[C@@H]2NC(=O)[C@@H](O)CN)OC[C@]1(C)O | 1.26% (inactive) | 
19 | C[C@@]1(c2cc(-c3cncnc3)c(F)cc2F)CCSC(N)=N1 | -4.22% (inactive) | 
20 | O=C1NC(=O)C(=Cc2ccc(-c3ccc(F)cc3O)o2)S1 | -9.79% (inactive) | 

Row | Structure (SMILES) | activity change, negative = cytotoxic | Potency
21 | CC[C@@H]([C@H](C)O)n1ncn(-c2ccc(N3CCN(c4ccc(OCC5CO[C@@](Cn6cncn6)(c6ccc(F)cc6F)C5)cc4)CC3)cc2)c1=O (stereo not given in full) | -3.55% (inactive) | 
22 | COc1cc2nc(-c3cc(F)ccc3O)nc(N[C@@H]3CNC[C@@H]3C(C)(C)O)c2cc1OC | -8.16% (inactive) | 
23 | Cc1ccccc1C(=O)c1ccc(Nc2ccc(Br)cc2N)cc1Cl | 9.74% (inactive) | 
24 | O=S(=O)(O)c1ccc2cc(N=Nc3cc(S(=O)(=O)O)c4cccnc4c3O)ccc2c1 | -25.1% (inactive) | 
25 | O=c1cc(-c2ccc(O)c(O)c2)oc2cc(O)cc(O)c12 | 9.75% (inactive) | 
26 | COc1nccc(-c2c(-c3ccc(F)cc3)ncn2C2CCNCC2)n1 | 25.7% (inactive) | 
27 | CCOc1ccccc1N=Nc1c(C)[nH]n(-c2nc(-c3ccccc3)cs2)c1=O | -8.81% (inactive) | 
28 | CN1CCN(c2ncc(-c3cc(Cl)cc(Cl)c3Cl)c(N)n2)CC1 | -14.1% (inactive) | 
29 | COc1cccc(OC)c1-c1cc(C(=O)NC2(C(=O)O)C3CC4CC(C3)CC2C4)nn1-c1ccnc2cc(Cl)ccc12 (stereo not given) | -0.179% (inactive) | 
30 | COc1nc(C)cnc1NS(=O)(=O)c1cccnc1-c1ccc(-c2nnco2)cc1 | 8.66% (inactive) | 
31 | COc1ccc(-c2oc3c(CC=C(C)C)c(O)cc(O)c3c(=O)c2O)cc1 | -1.56% (inactive) | 
32 | CCN(CC)CCCCNc1nc2cc(Cl)c(Cl)cc2nc1-c1ccc(-c2cccs2)s1 | -7.72% (inactive) | 
33 | COc1nccc(-c2c(-c3ccc(F)cc3)ncn2C2CCC(O)CC2)n1 (stereo not given) | 14.2% (inactive) | 
34 | COc1cc([C@H]2Oc3cc([C@H]4Oc5cc(O)cc(O)c5C(=O)[C@H]4O)ccc3O[C@H]2CO)ccc1O | -14.1% (inactive) | 
35 | CC=C(C(=CC)c1ccc(O)cc1)c1ccc(O)cc1 | -13.2% (inactive) | 
36 | CN1c2ccccc2C(=O)N2CCc3c([nH]c4ccccc34)C21 (stereo not given) | 0.665% (inactive) | 
37 | Cc1ccccc1C(C(=O)NC1CCCCC1)N(C(=O)CNc1ccc(C#N)cc1)c1cccc(F)c1 (stereo not given) | 13.2% (inactive) | 
38 | O=C(O)C1=CC(O)C(O)[C@H](O)C1 (stereo not given in full) | 1.87% (inactive) | 
39 | CC(=O)NCCC(=O)N[C@@H](CCC(N)=O)C(=O)N[C@@H](CO)C(=O)N[C@@H](CCC(N)=O)C(=O)N[C@@H](CCC(N)=O)C(=O)N[C@H](C(=O)N[C@@H](Cc1ccccc1)C(=O)N[C@]1(C)CCCCCCC=CCCC[C@@](C)(C(=O)N[C@@H](CCC(N)=O)C(=O)N[C@@H](CC(N)=O)C(N)=O)NC(=O)[C@H](CC(C)C)NC(=O)[C@H](CC(C)C)NC(=O)[C@@H](CCCNC(=N)N)NC(=O)[C@H](Cc2c[nH]c3ccccc23)NC(=O)[C@H](CC(C)C)NC(=O)[C@H](CC(N)=O)NC1=O)[C@H](C)O | 1.19% (inactive) | 
40 | O=C(Nc1cccc(C(F)(F)F)c1)Nc1cc(S(=O)(=O)NC2CC2)ccc1-c1ccsc1 | 1.4% (inactive) | 
